We go through nine molecules from PubChem BioAssay.

Structures are written as SMILES. Results filed as inconclusive are left out. The source made the active and inactive calls.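 The calls were made as follows, unless noted: active = growth inhibition above 25% in both replicates, a cutoff set 3 SD above the mean; inconclusive = above 25% in only one replicate; inactive = the rest.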

The nature of test [1]: reducers of endogenous Her2 protein level, primary screen, SKBR3 breast tumor cells, AlphaScreen, ATP viability (AID 461;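 active = Her2 level under about 52% in both replicate screens, with viability over 70% of control, limit read from the data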;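 as to Her2 level: lower value means less Her2 protein in the cells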;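 as to viability: percent of carrier control wells set as 100% viability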). The settings on record: 18-24 h, measured here: SKBR3 viability, ATP luminescence, at 10 µM.
The target of test [2] is Receptor tyrosine-protein kinase erbB-2 (Homo sapiens) (UniProt P04626). The description is as above. The settings on record: 18-24 h, at 10 µM, stronger effect = lower value.
Receptor tyrosine-protein kinase erbB-2 (Homo sapiens), sequence (P04626 whole entry, looked up): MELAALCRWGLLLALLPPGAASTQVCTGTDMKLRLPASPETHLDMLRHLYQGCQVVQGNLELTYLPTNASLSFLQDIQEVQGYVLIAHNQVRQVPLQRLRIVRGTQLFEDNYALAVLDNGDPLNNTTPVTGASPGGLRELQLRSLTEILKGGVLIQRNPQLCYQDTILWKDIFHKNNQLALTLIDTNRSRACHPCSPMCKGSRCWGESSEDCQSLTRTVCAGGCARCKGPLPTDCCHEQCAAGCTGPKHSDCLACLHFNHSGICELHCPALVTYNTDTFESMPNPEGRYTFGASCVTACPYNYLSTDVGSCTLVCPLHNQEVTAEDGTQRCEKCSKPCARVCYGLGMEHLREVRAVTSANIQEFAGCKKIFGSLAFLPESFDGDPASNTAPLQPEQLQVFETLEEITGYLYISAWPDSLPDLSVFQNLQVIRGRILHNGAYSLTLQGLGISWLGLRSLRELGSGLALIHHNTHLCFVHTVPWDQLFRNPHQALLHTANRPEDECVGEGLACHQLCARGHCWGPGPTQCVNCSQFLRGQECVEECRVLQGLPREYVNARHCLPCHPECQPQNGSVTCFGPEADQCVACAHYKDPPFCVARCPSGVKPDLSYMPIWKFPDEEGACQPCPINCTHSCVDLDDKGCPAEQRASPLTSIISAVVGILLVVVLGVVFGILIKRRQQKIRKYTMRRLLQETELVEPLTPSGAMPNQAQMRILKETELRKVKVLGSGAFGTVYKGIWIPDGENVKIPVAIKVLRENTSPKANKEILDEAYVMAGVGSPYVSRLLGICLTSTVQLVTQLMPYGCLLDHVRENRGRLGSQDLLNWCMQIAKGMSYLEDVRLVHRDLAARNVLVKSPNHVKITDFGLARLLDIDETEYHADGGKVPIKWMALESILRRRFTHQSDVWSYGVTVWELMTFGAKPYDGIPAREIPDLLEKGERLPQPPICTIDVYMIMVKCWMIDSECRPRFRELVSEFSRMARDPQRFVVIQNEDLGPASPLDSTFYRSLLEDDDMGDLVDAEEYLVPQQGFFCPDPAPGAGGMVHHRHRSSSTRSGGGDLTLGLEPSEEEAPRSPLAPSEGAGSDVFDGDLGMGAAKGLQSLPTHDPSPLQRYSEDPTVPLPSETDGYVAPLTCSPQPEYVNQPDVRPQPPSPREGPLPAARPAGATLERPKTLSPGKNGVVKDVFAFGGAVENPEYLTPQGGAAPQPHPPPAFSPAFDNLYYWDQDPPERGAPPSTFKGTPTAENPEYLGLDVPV
Test [3] can be described thus: SK-BR-3 cell growth inhibitors, pilot screen, 24 h, human (AID 572;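 active = viability at or below 10% of carrier control in both of two separate runs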;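 also: compound exposure lasted between 18 and 24 h rather than exactly 24 h; 100% = carrier-treated control wells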). The settings on record: SK-BR-3 viability, CellTiter-Glo luminescence, at 10 µM, stronger effect = lower value.
Test [4] can be described thus: HUVEC growth inhibition – cell-based, human, primary screen (AID 575;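 active = viability at or below 30% in both replicate assays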;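 also: 100% = median of untreated cell wells with 0.1% DMSO on each plate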). The settings on record: HUVEC proliferation, CellTiter-Glo luminescence, 72 h; at 10 µM; stronger effect = lower value.
Test [5] can be described thus: growth inhibitors of H69AR lung tumor, primary screen, human, duplicate replicates (AID 580;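 active = viability at or under a set limit in both replicates, limit being median viability minus 3 SD, cut at about 48% in these data, passing the limit was not always enough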;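 also: 100% = mean luminescence of untreated wells and 0% = no signal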). The settings on record: H69AR lung tumor cells viability, ATP luminescence, 72 h; at 10 µM; stronger effect = lower value.
A short description of test [6]: reversal of MRP1-mediated doxorubicin resistance, pilot screen, H69AR cells, doxorubicin co-treatment (AID 601;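 active = viability loss from added drug above about 55%, and viability with drug at most 40%, in both replicates, limit read from the data, passing the limit was not always enough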). The settings on record: CellTiter-Glo, 72 h, at 10 µM; for differential viability (reversal): stronger effect = higher value.
Test [7] is described as follows: 384-well plate pilot, post-Golgi transport modulator project, inhibition of yeast transport mutant growth (AID 636; in the data active = inhibition above about 31%). The settings on record: absorbance 615 nm, about 18 h, stronger effect = higher value.
Test [8] can be described thus: growth suppression of yeast trafficking mutant, preliminary HTS, modulators of trafficking downstream of Golgi apparatus project, 1536-format plate, OD 615 nm (AID 637; in the data active = inhibition above about 30%). The settings on record: yeast transport mutant growth, absorbance 615 nm, 18 h; stronger effect = higher value.
The nature of test [9]: OD615 S. cerevisiae growth inhibition, permissive medium, pilot counter-assay, permissive growth control for S. cerevisiae lifespan shortening project (AID 705). The settings on record: OD615, 24 h, at 10 µM, stronger effect = higher value.
Test [10] is described as follows: Restrictive medium S. cerevisiae growth inhibition, OD615, pilot screen of yeast lifespan reduction project, restrictive growth control (AID 706;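 active = growth inhibition above a set limit, 3 SD over mean compound inhibition, in both replicates, cut at about 43% in these data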;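 also: modified DeaD lifespan yeast strain shifted to restrictive glucose medium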). The settings on record: OD615, 48 h, at 10 µM, stronger effect = higher value.
The nature of test [11]: viability gain of MRP-1-high H69AR cells under doxorubicin, pilot screen, MRP-1 activator project, CellTiter-Glo, duplicate (AID 807;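 active = viability increase at or above a cutoff of the median across tested compounds plus 3 SD, cut at about 8.5% in these data, passing the limit was not always enough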;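 also: compound pretreatment 18-22 h then 72 h combined with doxorubicin; 0% = doxorubicin alone and 100% = vehicle without doxorubicin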). The settings on record: H69AR viability with doxorubicin, CellTiter-Glo luminescence; at 10 µM; stronger effect = higher value.
Test [12] is described as follows: growth suppression of beta-catenin knockout HCT116, pilot screen, human colon tumor cells (AID 823;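 active = cell viability at or below a set limit in both duplicate runs, the limit being the all-compound median minus 4 SD, cut at about 23% in these data, passing the limit was not always enough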;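 also: 0% = wells killed by 20 µM Hyamine and 100% = untreated DMSO cell wells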). The settings on record: CellTiter-Glo, 60 h, at 10 µM, stronger effect = lower value.
The nature of test [13]: growth suppression of PTEN-deleted HCT116, pilot screen, cell-based, HCT116 clonal line, CellTiter-Glo (AID 824;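 active = viability at or below 27.92% in each of two runs, the all-compound median minus 4 SD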;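 also: 0% = 20 µM Hyamine control and 100% = vehicle cell control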). The settings on record: 60 h, at 10 µM, stronger effect = lower value.
Test [14] can be described thus: inhibitors of the yeast RAM network, pilot screen, dse1pr::URA3 reporter, 5-FOA selection (AID 869;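 active = inhibition over a set limit, the all-compound mean plus 3 SD, in both replicate runs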;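 also: 0% = DMSO wells with no growth and 100% = 10 µM 1-NA-PP1 with full growth; RAM network block rescues cells from 5-FOA so hits raise OD615 growth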). The settings on record: S. cerevisiae dse1pr::URA3 5-FOA growth, OD615, 2 d; at 10 µM; stronger effect = higher value; strain carries analog-sensitive mutant Cbk1 kinase.
Test [15] can be described thus: RAM signaling pathway blockade in yeast – S. cerevisiae, Pdr1DBD-CYC8 efflux-inhibited sensitized strain, primary screen (AID 1298;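 active = RAM network inhibition above 8.4% in each of two replicates, 3 SD over the compound average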;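 also: 0% = DMSO untreated cells without growth and 100% = 10 µM 1-NA-PP1 full growth; higher means more yeast growth rescued from 5-FOA killing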). The settings on record: S. cerevisiae cbk1-as DSE1-URA3 strain, 5-FOA growth OD615, 2 d; at 50 µM; stronger effect = higher value.
Where [16] appears, read: H69AR cells + 2 uM doxorubicin, measured here: viability with 2 uM doxorubicin, stronger effect = lower value.
Where [17] appears, read: H69AR cells, compound alone cytotoxicity.

Take `COc1cc(C(O)c2nc3ccccc3n2C)cc(OC)c1OC` (stereo unspecified): the viability in [1] was 91.5%; in test [3], 91.5% (inactive); in test [4], 99.8% (inactive); in test [5], 103% (inactive); in [6] (setting [16]), 93.2%; in test [6] (setting [17]), 103%. In addition, the viability in test [12] was 94.1% (inactive); in [13], 93.3% (inactive). In [2], the Her2 level was 100% (inactive). In addition, in test [6] (H69AR cells + 2 uM doxorubicin), the differential viability (reversal) is 9.33% (inactive). Further, the inhibition is 1.95% (inactive) in [7], -7.33% (inactive) in [8] and 1.35% (inactive) in test [14]. For the same molecule, the growth inhibition in test [9] is -7.22% (inactive); in [10], -9.59% (inactive). The viability increase in [11] was -0.62% (inactive). The RAM network inhibition in test [15] is 0.78% (inactive).

As to `O=C1CCCC2=C1C(c1cccc(Br)c1)n1nc(-c3ccco3)nc1N2` (stereo unspecified), the viability in test [1] is 95.5%; in [3] it was 95.5% (inactive); in test [4], 80.6% (inactive); in test [5], 103% (inactive); in [6] (setting [16]), 100%; in [6] (setting [17]), 103%. In addition, the viability is 81.5% (inactive) in [12] and 76.5% (inactive) in test [13]. Also, in test [2], the Her2 level was 73% (inactive). For the same molecule, the differential viability (reversal) in [6] (H69AR cells + 2 uM doxorubicin) is 2.4% (inactive). The inhibition in test [7] was -1.73% (inactive); in test [8], -2.95% (inactive). In addition, the growth inhibition in test [9] was -11.7% (inactive); in [10], -0.21% (inactive). For the same molecule, the viability increase in test [11] was -2.06% (inactive). Further, in [15], the RAM network inhibition is 0.99% (inactive).

With `O=C(c1cccs1)N1CCc2ccccc21`, the viability is 110% in [1]; 110% (inactive) in test [3]; 83% (inactive) in test [4]; 94% (inactive) in test [5]; 79.5% in test [6] (setting [16]); 94% in [6] (setting [17]). Also, the viability is 96.3% (inactive) in test [12] and 95.8% (inactive) in [13]. In test [2], the Her2 level was 82% (inactive). The differential viability (reversal) in [6] (H69AR cells + 2 uM doxorubicin) is 14.6% (inactive). Further, the inhibition was -5.47% (inactive) in test [7], 0.97% (inactive) in test [8] and 1.48% (inactive) in test [14]. Besides, the growth inhibition was 1.98% (inactive) in test [9] and 1.57% (inactive) in test [10]. In test [11], the viability increase is -1.9% (inactive). In addition, the RAM network inhibition in test [15] was 1.66% (inactive).

Take `Cn1c(/C=N/n2cnnc2)nc2ccccc21`: the viability was 100% in test [1]; 100% (inactive) in [3]; 105% (inactive) in test [4]; 83.4% (inactive) in [5]; 97.8% in test [6] (setting [16]); 83.4% in [6] (setting [17]). Moreover, the viability was 94% (inactive) in [12] and 94.2% (inactive) in [13]. Besides, the Her2 level in [2] is 78% (inactive). Besides, the differential viability (reversal) in [6] (H69AR cells + 2 uM doxorubicin) is -14.4% (inactive). The inhibition in test [7] is -0.26% (inactive); in test [8], -5% (inactive); in test [14], 0.41% (inactive). Moreover, the growth inhibition is -4.11% (inactive) in [9] and -2.04% (inactive) in test [10]. Besides, the viability increase in [11] is -3.76% (inactive). Besides, the RAM network inhibition in [15] is 5.84% (inactive).

Regarding `CCc1ccc(N(CC(=O)NC2CCCC2)S(=O)(=O)c2c(C)noc2C)cc1`, the viability was 102% in test [1]; 102% (inactive) in [3]; 101% (inactive) in test [4]; 84% (inactive) in test [5]; 80.2% in test [6] (setting [16]); 84% in [6] (setting [17]). Moreover, the viability in test [12] was 92.3% (inactive); in [13], 93.8% (inactive). Moreover, the Her2 level in test [2] is 110% (inactive). Besides, the differential viability (reversal) in test [6] (H69AR cells + 2 uM doxorubicin) is 3.79% (inactive). Further, the inhibition was -4.4% (inactive) in test [7] and -0.83% (inactive) in test [8]. The growth inhibition in [9] is -3.32% (inactive); in [10], 3.27% (inactive). Also, in test [11], the viability increase is -1.49% (inactive). Besides, the RAM network inhibition in [15] is 2.82% (inactive).

With `COc1cccc(/C=N/n2cnnc2)c1OCc1ccccc1`, the viability in [1] is 98%; in test [3], 98% (inactive); in [4], 93.2% (inactive); in [5], 97.8% (inactive); in [6] (setting [16]), 90.8%; in test [6] (setting [17]), 97.8%. Moreover, the results for the viability in test [12] and in test [13] were 107% (inactive) and 98.9% (inactive), respectively. Moreover, in test [2], the Her2 level is 104% (inactive). In test [6] (H69AR cells + 2 uM doxorubicin), the differential viability (reversal) was 7.02% (inactive). The inhibition in [7] is 0% (inactive); in test [8] it was -0.16% (inactive); in test [14], 0.69% (inactive). Moreover, the figures for the growth inhibition in test [9] and in test [10] were -14.7% (inactive) and -17% (inactive), respectively. The viability increase in test [11] is -0.6% (inactive). Further, the RAM network inhibition in [15] was -1.19% (inactive).

`CCSc1nc(O)c(CC)c(=O)n1C(C)CC` (stereo unspecified): the viability in [1] is 104%; in test [3], 104% (inactive); in test [4], 97.9% (inactive); in test [5] it was 108% (inactive); in test [6] (setting [16]), 93.2%; in [6] (setting [17]), 108%. The viability in [12] was 98.6% (inactive); in [13], 93.7% (inactive). Besides, the Her2 level in test [2] was 128% (inactive). Further, the differential viability (reversal) in [6] (H69AR cells + 2 uM doxorubicin) was 14.9% (inactive). Moreover, the values for the inhibition in test [7], in test [8] and in [14] were -6% (inactive), -0.48% (inactive) and -0.63% (inactive), respectively. The growth inhibition was -9.35% (inactive) in test [9] and -3.4% (inactive) in test [10]. Also, the viability increase in test [11] is -0.54% (inactive). The RAM network inhibition in test [15] is 11.3% (inactive).

As to `CCn1c(=O)cc(OCC(=O)Nc2nc(C)cs2)c2ccccc21`, the viability in [1] was 83.5%; in test [3], 83.5% (inactive); in test [4], 61.6% (inactive); in test [5] it was 94.8% (inactive); in test [6] (setting [16]), 92.7%; in [6] (setting [17]) it was 94.8%. The viability in [12] is 93.2% (inactive); in test [13], 86.9% (inactive). Also, the Her2 level in [2] was 84.5% (inactive). For the same molecule, the differential viability (reversal) in [6] (H69AR cells + 2 uM doxorubicin) is 2.11% (inactive). In addition, the inhibition is -3.73% (inactive) in test [7], -1.67% (inactive) in [8] and 1.33% (inactive) in [14]. Also, the growth inhibition is -10.5% (inactive) in [9] and -9.12% (inactive) in test [10]. Also, the viability increase in [11] was -2.41% (inactive). For the same molecule, the RAM network inhibition in test [15] was 2.84% (inactive).

For the molecule `Cc1c(NC(=O)c2noc3c2CCc2ccccc2-3)c(=O)n(-c2ccccc2)n1C`, the viability in test [1] was 95.5%; in test [3] it was 95.5% (inactive); in [4] it was 102% (inactive); in test [5], 99.7% (inactive); in [6] (setting [16]), 105%; in test [6] (setting [17]) it was 99.7%. Moreover, the viability is 101% (inactive) in test [12] and 102% (inactive) in test [13]. Besides, in test [2], the Her2 level was 97.5% (inactive). The differential viability (reversal) in test [6] (H69AR cells + 2 uM doxorubicin) was -5.54% (inactive). In addition, the inhibition in test [7] is -5.73% (inactive); in [8], -7.21% (inactive); in [14], 1.05% (inactive). In addition, the growth inhibition is -3.5% (inactive) in test [9] and 6.45% (inactive) in [10]. Moreover, the viability increase in test [11] is -0.3% (inactive). In addition, the RAM network inhibition in [15] was 4.92% (inactive).
